From PubChem
SW480 rereplic: A quantitative high throughput screen for small molecules that induce DNA re-replication in SW480 colon adenocarcinoma cells; SW480 DNA re-replication, Hoechst DNA content imaging, 48 h; Potency, µM (highest dose often 46.1 µM), for the others: at the highest dose re-replication activation, hits mostly activators; 1.8% of 340,000 active; AID 624297, 2012; note: potency is the fitted concentration of half-maximal effect; % of control where 0% means no effect; nearly all actives have a fitted effect of over 55% in size
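Readout is total intensity of Hoechst-stained nuclei, excited at 405 nm and collected at 500-530 nm. Compound treatment lasted 48 hr at 37 C in 5% CO2 before staining.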
MCF10A rerep: A quantitative high throughput screen for small molecules that induce DNA re-replication in MCF 10a normal breast cells; MCF 10A DNA re-replication, Hoechst nuclear intensity, 48 h; Potency, µM (top dose mostly 46.1 µM), without a hit: at the top dose activity, positive = re-replication, most hits filed as activators; 2.9% of 350,000 active; AID 624296, 2012; note: potency is the fitted concentration of half-maximal effect; % of control where 0% means no effect; nearly all actives have a fitted effect of over 50% in size
KCNH2 3.1 inh: qHTS for Inhibitors of KCHN2 3.1: Mutant qHTS; Potassium voltage-gated channel subfamily H member 2, brain isoform KCNH2 3.1 (human); U2OS KCNH2 3.1, thallium flux FluxOr; active compounds read low; activity change, % (tested at about 1.8 µM); 0.95% of 340,000 active;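 active = maximum activity change below -70%; inconclusive = maximum activity change from -70% to -50%; inactive = maximum activity change above -50%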;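 note: thallium influx rate constant from kinetic fluorescence after stimulation buffer; % is set by controls: 0 for no effect and ±100 for the full control effect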
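Virally transduced U2OS (3.1 isoform, 4 h infection in dark at RT) → overnight 37 C → FluxOr + Red40 in HBSS/HEPES, 45 min → stimulation buffer, 2 min kinetic read → rate constant vs DMSO controls.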
KB-V1 MDR tox: qHTS assay for MDR1-selective chemotherapeutics: Primary screen using the drug-selected MDR subline cells KB-V1. Potency, µM (top dose mostly 46.1 µM), actives largely listed as cytotoxic. KB-V1 MDR cells viability, CellTiter-Glo, 72 h. 3.4% of 400,000 active. AID 1347076, 2019; note: potency is the fitted concentration of half-maximal effect; % is set by controls: 0 for no effect and ±100 for the full control effect; nearly all actives have a fitted effect of over 60% in size
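KB-V1, DMEM (no phenol red) + 10% FBS; cpd pin-transferred, titration series; 72 h, 37 degrees C; CellTiter-Glo, luminescence. Data normalized, curve-fit.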
KB-3-1 cytotox: qHTS assay for MDR1-selective chemotherapeutics: Primary screen using the parental adenocarcinoma cell KB-3-1. KB-3-1 viability, CellTiter-Glo ATP luminescence, 72 h. Potency, µM (doses to about 46.1 µM), actives largely listed as cytotoxic. 1.4% of 400,000 active; note: potency is the fitted concentration of half-maximal effect; % is set by controls: 0 for no effect and ±100 for the full control effect; nearly all actives have a fitted effect of over 60% in size
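Multi-concentration cytotoxicity screen in KB-3-1 cells grown in DMEM lacking phenol red with 10% FBS. After 72 h at 37 °C with compound, ATP-dependent luminescence was recorded.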
hERG WT inh: qHTS for Inhibitors of KCHN2 3.1: Wildtype qHTS; Voltage-gated inwardly rectifying potassium channel KCNH2 (Homo sapiens), Q12809; U2OS, BacMam KCNH2, thallium flux FluxOr; active compounds read low; activity change, % at 1.84 µM; 0.37% of 340,000 active;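 active = maximum activity change below -70%; inconclusive = maximum activity change between -70% and -50%; inactive = maximum activity change above -50%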; note: % is set by controls: 0 for no effect and ±100 for the full control effect
Target sequence (Q12809 whole entry, looked up): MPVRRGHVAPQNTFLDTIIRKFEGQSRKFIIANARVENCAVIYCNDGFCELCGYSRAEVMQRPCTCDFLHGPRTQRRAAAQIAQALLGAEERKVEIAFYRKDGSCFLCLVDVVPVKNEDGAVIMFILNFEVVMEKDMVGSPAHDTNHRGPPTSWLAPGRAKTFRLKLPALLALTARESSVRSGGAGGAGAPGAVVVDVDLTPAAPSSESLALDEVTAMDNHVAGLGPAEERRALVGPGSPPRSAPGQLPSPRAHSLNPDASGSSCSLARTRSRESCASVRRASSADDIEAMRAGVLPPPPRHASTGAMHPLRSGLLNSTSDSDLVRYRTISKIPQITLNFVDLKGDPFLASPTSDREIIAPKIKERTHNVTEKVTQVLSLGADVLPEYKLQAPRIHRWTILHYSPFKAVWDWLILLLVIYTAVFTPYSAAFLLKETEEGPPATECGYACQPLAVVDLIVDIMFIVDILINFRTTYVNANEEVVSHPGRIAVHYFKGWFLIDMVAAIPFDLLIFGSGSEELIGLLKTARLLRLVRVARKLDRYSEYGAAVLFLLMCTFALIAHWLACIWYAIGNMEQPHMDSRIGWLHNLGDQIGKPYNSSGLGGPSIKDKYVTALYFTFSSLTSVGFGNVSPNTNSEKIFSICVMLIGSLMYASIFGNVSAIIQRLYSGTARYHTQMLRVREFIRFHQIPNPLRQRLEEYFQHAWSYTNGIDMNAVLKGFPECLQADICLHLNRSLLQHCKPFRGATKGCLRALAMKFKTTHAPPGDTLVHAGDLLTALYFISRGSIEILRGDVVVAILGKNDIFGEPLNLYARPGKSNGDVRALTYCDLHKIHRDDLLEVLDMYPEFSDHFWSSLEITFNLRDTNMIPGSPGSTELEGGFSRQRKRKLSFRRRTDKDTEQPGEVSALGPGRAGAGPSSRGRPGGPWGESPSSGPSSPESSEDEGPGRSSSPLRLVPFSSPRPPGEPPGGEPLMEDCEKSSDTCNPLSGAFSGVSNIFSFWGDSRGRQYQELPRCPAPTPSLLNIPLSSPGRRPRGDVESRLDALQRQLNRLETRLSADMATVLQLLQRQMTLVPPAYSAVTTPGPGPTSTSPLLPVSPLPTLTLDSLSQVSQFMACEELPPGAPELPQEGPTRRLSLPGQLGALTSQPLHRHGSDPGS
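U2OS cells were transduced with wild-type KCNH2 virus (2.03 x 10^8 / mL) for 4 h at room temperature, then cultured overnight at 37 C. Thallium flux was read with FluxOr dye. Rate constants were normalized to DMSO controls.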
Starred values were filed as active, the others as inactive; i = inactive; ? = inconclusive; . = no result given; ! = not confirmed by another sample; [ ] = another dose, or the depositor's remark. Sampled rows, rich in hits. Any-hit rate of the full collection: about 7.6%. Unless noted, calls come from the whole dose curve; as a rule, active = well fitted curve in the direction sought with a large enough effect; inconclusive = small, poorly fitted or top-dose-only effect, or another doubt; inactive = no such curve, though single readings can be large; an effect the other way counts as inactive or inconclusive.

SMILES | SW480 rereplic | MCF10A rerep | KCNH2 3.1 inh | KB-V1 MDR tox | KB-3-1 cytotox | hERG WT inh
Cc1ccc(N2C(=O)NC(=O)/C(=C/C=C/c3ccco3)C2=O)cc1 | 16µM* | 9.2µM* | -1 | 18µM* | ? | 6
Cc1cccc(-n2c(/C=C/c3cccc4ccccc34)nc3ccccc3c2=O)c1 | . | . | . | ? | i | .
CCOC(=O)[C@]12Cc3cc(Cl)ccc3[C@H]1N(CC(=O)OC)C(=O)c1ccccc12 | . | . | . | 12µM* | 3.7µM* | .
CCOC(=O)C1(CCc2ccccc2)CCN(C2CCSCC2)CC1 | ? | 8% | -35 | ? | i | -28
C[C@H](N)Cc1ccccc1 | 2% | 0% | . | . | . | .
CCOC(=O)[C@]12Cc3cc(Cl)ccc3[C@H]1N(C)C(=O)c1ccccc12 | . | . | . | i | ? | .
Cc1oc(-c2cccs2)nc1CSCC(=O)N1CCC2(CC1)OCCO2 | -9% | -8% | 6 | 10µM* | i | 8
CCOC(=O)C1(CCCc2ccccc2)CCN(C2CCCC2)CC1 | 16µM* | ? | -48 | i | ? | 21
Cc1cc(C)c(N)cc1C | ? | ? | -3 | i | i | -3
Cc1ccc(C(=O)CN2CCOCC2)cc1 | . | . | . | i | i | .
CC1OC(OC2C=C3CCC4C(CCC5(C)C(c6ccc(=O)oc6)CCC45O)C3(C)CC2)C(O)C(OC2OC(CO)C(O)C(O)C2O)C1O (stereo not given) | ? | 3% | -6 | ? | ? | -1
Cc1ccsc1C(=O)C1CCCN(Cc2ccccc2O)C1 (stereo not given) | ? | ? | -1 | ? | i | 28
O=C(O)COc1ccc(Br)cc1C(c1c(C(=O)O)[nH]c2ccccc12)c1c(C(=O)O)[nH]c2ccccc12 | -32% | ? | -7 | i | i | 0
ClCCN(CCCl)c1ccc(-n2cnc3c(Cl)ncnc32)cc1 | 8.2µM* | 2.9µM* | 6 | i | ? | 6
Cc1ccc(-n2c(-c3cccs3)nc3ccccc3c2=O)cc1 | -5% | 11% | -9 | 23µM* | i | 8
CN(C(=O)CNC(=O)OCc1ccccc1)c1ccc(Br)cc1C(=O)c1ccccc1Cl | 12µM* | 8.2µM* | -4 | 3.7µM* | 2.3µM* | 0
CCCCCCn1c(O)c(C=NC2CCN(Cc3ccccc3)CC2)c(=O)[nH]c1=O | -4% | 0% | -95* | ? | ? | -1
C=CCc1cc(C=C2C(=O)N(C)C(=O)N(C)C2=O)cc(OCC)c1OCc1ccccc1 | 4% | ? | 10 | 16µM* | ? | 6
Cc1ccc(-c2cc(-c3ccccc3)cc(-c3ccccc3)[n+]2-c2ccccc2)cc1 | 13%[9.22 µM] | 23µM* | -38 | i | ? | -13
C[n+]1c(-c2ccccc2)c2cc(N)ccc2c2ccc(N)cc21 | -97% | -26% | -7 | i | 2.9µM* | 2
